# From PubChem BioAssay AID593 (National Center for Advancing Translational Sciences (NCATS), 2007)
# Hit rate of the full screen: of about 59,000 compounds, about 540 (0.92%) were called active. Not shown: some 33% with an inconclusive outcome. Cut-off read from the data, not from the text of the source: active = max fluorescein-equivalent concentration above about 10 nM; inconclusive = between about 1.1 nM and that limit; inactive = weaker than that. The full list was thinned out, with actives kept by preference. Some structures have more than one record in an assay (separate samples or runs), and their calls can disagree.
# Test: qHTS Assay for Spectroscopic Profiling in Fluorescein Spectral Region
# Details: Compound autofluorescence, 480/540 nm; max fluorescein-equivalent concentration: stronger effect = higher value; outcome: fluorescein-equivalent
# Procedure, shortened: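 Compounds (23 nL) in 100 mM Tris pH 8.0, 15 min at room temperature, then fluorescence read at 480 nm excitation/540 nm emission. Signal converted to fluorescein-equivalent concentration from an on-plate fluorescein standard curve.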
Compound,max fluorescein-equivalent concentration,outcome
Fc1ccccc1CCNc1nnnn1-c1ccccc1,inactive,
CCCn1c(=O)c2[nH]c(C3CCCC3)nc2n(CCC)c1=O,11 nM (active),inactive
CC(C)NC(=O)N1CC[C@@]2(CCCN(C(=O)c3ccco3)C2)C1,inactive,
CC(C)N(C(=O)COC(=O)c1ccccc1C(=O)N1CCN(c2ccc(F)cc2)CC1)C(C)C,inactive,
Cc1ccc2c(c1)C(O)(CC(=O)c1cccnc1)C(=O)N2 (centres undefined),inactive,
O=C(O)[C@H](CCc1ccccn1)c1ccccc1,inactive,
CC1(C)S[C@@H]2[C@@H](NC(=O)[C@@H](N)c3ccccc3)C(=O)N2[C@H]1C(=O)O,inactive,
CN1CCN(Cc2nc3c(c(=O)n(C)c(=O)n3C)n2Cc2cccc3ccccc23)CC1,inactive,
CCOC(=O)c1cc2n(c1N)-c1ccccc1C2=O,780 nM (active),
COC(=O)C1=C(C)OC(N)=C(C#N)C1c1cc(OC)ccc1OC (centres undefined),inactive,
CC1(C)Cc2cccc(OCC(=O)Nc3nccs3)c2O1,inactive,
CCCN1CC=C2C(C#N)=C(N)C(C#N)(C#N)C(c3cc(OC)ccc3OC)C2C1 (centres undefined),10 nM (active),
CCOc1ccc2nc(N3CCCN(C(=O)Nc4ccccc4C)CC3)c(C#N)cc2c1,29 nM (active),
COc1ccc2[nH]c3cc4c(=O)c5cc(OC)ccc5[nH]c4cc3c(=O)c2c1,inactive,
O=S(=O)(c1cccs1)N1CCN(Cc2ccccc2)CC1,inactive,
FC(F)(F)c1ccccc1-c1cc(NCc2ccccc2)ncn1,inactive,
CS(=O)(=O)N1CCC2(CCN(c3ccncc3)CC2)CC1,inactive,
Cc1cc2c(=O)n(C)c(SCC(=O)c3cc4ccccc4o3)nc2s1,13 nM (active),
CCn1c(=N)c(C(=O)NCCCOC)cc2c(=O)n3cccc(C)c3nc21,inactive,
CC1CN(C2CCN(C(=O)COc3ccccc3)CC2)CC(C)O1 (centres undefined),inactive,
O=C(Nc1ccccc1F)C1C2C=CC3(O2)C1C(=O)N(c1cccnc1)C3C(=O)NC1CCCCC1 (centres undefined),inactive,
C[C@@H]1CC[C@H]2[C@H](C)[C@H]3[C@H](C[C@H]4[C@@H]5CC=C6C[C@@H](O)CC[C@@]6(C)[C@@H]5C[C@@H](O)[C@]34C)N2C1,inactive,
COc1ccc2oc(=O)c(C(=O)N3CCCc4ccccc43)cc2c1,inactive,

Compound,max fluorescein-equivalent concentration,outcome
CCOc1ccc2[nH]c(=O)c(CN(CCCO)C(C)=O)cc2c1,inactive,
Cc1cc(C)c2[nH]c(=O)c(C(c3nnnn3Cc3ccc4c(c3)OCO4)N3CCCC3)cc2c1 (centres undefined),inactive,
CCOCCCNS(=O)(=O)Cc1ccccc1,inactive,
CCOC(=O)c1cc2ccccc2nc1C,inactive,
CCN1CCN(C(=O)CN(C)S(=O)(=O)c2ccc(OC)cc2)CC1,inactive,
CCOC(=O)C1C(=O)NC(N2CCN(c3ccccc3)CC2)=NC1c1ccco1 (centres undefined),inactive,
O=S(=O)(Nc1ccc2nc(-c3ccco3)[nH]c2c1)c1ccccc1,inactive,
Cc1cc(NC(=O)Nc2ccccc2)n(-c2ccccc2)n1,inactive,
CC(=O)c1ccc(N2C(=NC(=O)C(C)C)SC3CS(=O)(=O)CC32)cc1 (centres undefined),inactive,
CCOC(=O)CSc1nc2sc3c(c2c(=O)[nH]1)CC(C)(C)OC3,inactive,
COc1ccc(C2C3=C(CC(C)(C)CC3=O)Oc3ncn4nc(-c5cccnc5)nc4c32)cc1OC (centres undefined),inactive,
COc1ncnc2c1N=C1CC(C)(C)CC(N)=C1S2,47 nM (active),
COC(=O)C(C)N(C#N)c1nc(C)nc(C)n1 (centres undefined),inactive,
COc1cccc(Cn2c(=O)c(-c3cc(F)cc(F)c3)nc3cnc(OC)nc32)c1,inactive,
Cn1c(=O)c2[nH]c(NCC3CCCO3)nc2n(-c2ccccc2)c1=O (centres undefined),inactive,
O=C(CNS(=O)(=O)c1cccc(C(F)(F)F)c1)Nc1ccccc1F,inactive,
CCn1c(=N)c(S(=O)(=O)c2ccc(F)cc2)cc2c(=O)n3ccccc3nc21,29 nM (active),
CC[C@H](c1ccccc1)c1cc(C(C)(C)C)cc(C(C)(C)C)c1O,inactive,
O=c1[nH]c(=O)c2nc3ccccc3nc2[nH]1,62 nM (active),
C=CCn1c(COc2ccccc2C)nnc1SCC(=O)O,inactive,
O=c1c(-c2ccc(F)cc2)nc2cnc(N3CCNCC3)nc2n1Cc1cccs1,inactive,
C=CCNC(=O)C12CC3CC(C1)CC(C(=O)NCC=C)(C3)C2,inactive,
COCCn1c(=O)c(CCc2ccccc2)nc2cnc(N3CCNCC3)nc21,inactive,

Compound,max fluorescein-equivalent concentration,outcome
Cc1cc(C(F)(F)F)nn1CC(=O)N1CCCC1,inactive,
CN(C)/C=C1/Nc2ccccc2C1=O,inactive,
CC(=O)NS(=O)(=O)c1ccccc1,inactive,
O=C(NCc1ccco1)c1sc2cccc(F)c2c1Cl,inactive,
CCOC(=O)C1(Cc2ccc(O)cc2)NC(c2ccccc2F)C2C(=O)N(C)C(=O)C21 (centres undefined),inactive,
O=C(O)[C@@H](S)[C@H](S)C(=O)O,inactive,
CCN(CC(=O)NCc1cccs1)c1nnnn1-c1ccccc1,inactive,
Cc1ccccc1C(=O)Nc1cccc(-c2nnc(SCC(=O)O)n2C)c1,inactive,
O=c1[nH]nc(CSCc2ccccc2Cl)[nH]1,inactive,
O=C(O)CS(=O)c1ccc2c3c(cccc13)C(=O)c1ccccc1-2 (centres undefined),14 nM (active),
CC(=O)c1cc2c(cc1N)OCO2,inactive,
O=C(Nc1ccc(S(=O)(=O)N2CCCCC2)cc1)c1cnccn1,inactive,
CCCn1c(O)c(CN2CCCC(C)C2)c(C)c(C#N)c1=O (centres undefined),65 nM (active),
COCCn1nnnc1C(c1ccccc1Cl)N1CCN(c2ccccc2OC)CC1 (centres undefined),inactive,
CCn1c(Cc2ccccc2)nnc1SCC(=O)Nc1ccccc1,inactive,
CC(C)NC(=O)N1CC[C@@]2(CCCN(C(=O)c3cccc(F)c3)C2)C1,780 nM (active),
COc1ccc(-c2nc(SCC(=O)N3CCOCC3)n[nH]2)cc1,inactive,
COc1cccc(Cn2c(=O)c(CCc3ccccc3)nc3cnc(N(C)C)nc32)c1,inactive,
COc1ccccc1CNc1nc(-c2c(C)noc2C)nc2ccccc12,inactive,
CCOc1ccccc1Nc1nnc(SCC(=O)Nc2cc(C)on2)s1,inactive,
COc1ccc(C(=O)N/N=C2/C(=O)c3c(C)cc(C)cc3CC2(C)C)cc1,inactive,
O=C(c1ccco1)N1CCC2(CC1)CCN(c1ncccn1)CC2,inactive,
Cc1ccc(C(c2nnnn2CS(=O)(=O)c2ccc(C)cc2)N2CCC(C(N)=O)CC2)cc1 (centres undefined),inactive,

Compound,max fluorescein-equivalent concentration,outcome
COc1ccc(OC)c(S(=O)(=O)Nc2ccccc2F)c1,inactive,
COc1ccccc1N1CCN(Cc2nnnn2CCc2ccccc2)CC1,inactive,
Cc1cc(C)cc(NC(=O)C2CCN(c3nc(C)cc(C)n3)CC2)c1,inactive,
CC1(C)Cc2ccccc2-c2nnc(-c3cccc(O)c3)n21,inactive,
COc1cccc(NC(=O)CN(C)S(=O)(=O)c2ccc(C)cc2)c1,inactive,
COC(=O)c1c(NC(=O)CSc2nc3c(c(=O)n(C)c(=O)n3C)n2C(C)C)sc(C)c1C,inactive,
CCCn1c(SCC(=O)c2ccc3c(c2)OCCO3)nnc1C(C)C,inactive,
CC(C)c1nc2oc3c(N4CCN(C)CC4)ncnc3c2c2c1CCC2,inactive,
Cc1ccc(C)c(NC(=O)C2CC(=O)N(C(C)C)C2)c1 (centres undefined),inactive,
CCc1cccc(C)c1NC(=O)CSc1nnc(-c2ccco2)n1N,inactive,
O=C(c1ccco1)N1CCC2(CC1)CN(c1ncccn1)C2,inactive,
Nc1nc2c(ncn2[C@H]2CC[C@@H](CO)O2)c(=O)n1C(=O)c1ccccc1,inactive,
COC(=O)c1ccc(NC(=O)CSc2nnc(-c3ccncc3)n2C)cc1,inactive,
N#CC1=C(N)Oc2n[nH]c(CSc3ccccc3)c2C12C(=O)Nc1ccccc12 (centres undefined),inactive,
CCCCCC(=O)Nc1ccc2oc(-c3ccncc3)nc2c1,inactive,
CC(=O)N1CCN(c2ccc(NCc3ccc(C(C)C)cc3)cc2)CC1,inactive,
COC(=O)N1CCC[C@@]2(CCN(C(=O)NC(C)C)C2)C1,inactive,
Cc1cc(C)c2cc(CN(Cc3cccs3)Cc3nnnn3CC3CCCO3)c(=O)[nH]c2c1 (centres undefined),inactive,
O=CN1CCN(C2CC(=O)N(c3ccc4c(c3)OCO4)C2=O)CC1 (centres undefined),inactive,
Cc1ccc(SCCN2C(=O)NC(C)(C)C2=O)cc1,inactive,
COc1ccccc1N1CCN(c2nc3ccccc3n3nnnc23)CC1,12 nM (active),
Cc1cccn2c(=O)c3cc(C#N)c(=NC(=O)c4cccnc4)n(CC4CCCO4)c3nc12 (centres undefined),18 nM (active),
Cc1ccc(CC2CC(=O)N(c3ccc4c(c3)OCCO4)C2=O)cc1 (centres undefined),inactive,

Compound,max fluorescein-equivalent concentration,outcome
COC(=O)c1ccc2c(=O)n(CC3CCCO3)c(=S)[nH]c2c1 (centres undefined),inactive,
Cc1ccsc1C(=O)OCC(=O)c1cc2ccccc2o1,inactive,
CCOC(=O)c1cc2occc2n1CC(=O)NC1CCC(C)CC1 (centres undefined),inactive,
CCNc1ncc2nc(CCc3ccccc3)c(=O)n(-c3ccc(OC)cc3)c2n1,inactive,
COc1ccc2nc(N3CCCC(O)C3)c(C#N)cc2c1 (centres undefined),16 nM (active),
CCN(CC)C(=O)C1CCC(C)(C(=O)O)C1(C)C (centres undefined),inactive,
C[C@]1(O)CC[C@H]2[C@H]3CC=C4N5CCN=C5CC[C@@]4(C)[C@H]3CC[C@@]21C,inactive,
O=S(=O)(O)c1ccc(O)c2ncccc12.O=S(=O)(O)c1ccc(O)c2ncccc12.[Zn],inactive,
CCOc1ccc2cc(C#N)c(SCC(=O)OC)nc2c1,inactive,
COc1cccc(C(=O)c2cc3ccc(O)cc3oc2=O)c1,inactive,
COc1cccc(Nc2ncc3ncc(=O)n(C4CC4)c3n2)c1,inactive,
COc1ccc(-c2ccc(-c3noc(-c4ccncc4)n3)c(OC)n2)cc1,inactive,
NCC(=O)[C@@H](O)[C@H](O)[C@H](O)CO,inactive,
CN1CCN(c2ccc(NC(=O)COc3ccc(Cl)cc3Cl)cc2)CC1,inactive,
CCOc1ccc(N=NS(=O)(=O)O)cc1,inactive,
O=C(O)c1c(Br)c(Br)c(Br)c(Br)c1C1c2ccc(O)cc2Oc2cc(O)ccc21,320 nM (active),
COc1ccc(N2CCN(C(=O)CSc3nc4cc(OC)c(OC)cc4cc3C#N)CC2)cc1,inactive,
CCc1ccc(CCC(=O)Nc2ccc(S(N)(=O)=O)cc2)o1,inactive,
CCC1CCCCN1C(=O)Nc1cccc(NC(=O)N2CCCCC2CC)c1 (centres undefined),inactive,
Cc1ccc(C(=O)CSc2nc3ccccc3c(=O)n2N)o1,inactive,
CSCCC(Nc1nc2ccccc2s1)C(=O)O (centres undefined),inactive,
